TDP1 cell CPT – growth inhibition of DT40 Tdp1-/-;hTDP1 cells with camptothecin (screen for TDP1 inhibitors). 420,000 tested, 12% active. AID 686979. chicken DT40 Tdp1-/-;hTDP1 cells + 20 nM CPT, ATP luminescence, 48 h. Potency, µM (doses to about 46.2 µM), for the others: top-dose activity change, negative = growth inhibition, actives largely listed as inhibitors; also: nearly all actives have a fitted effect of over 55% in size
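Chicken DT40 Tdp1-/- cells complemented with human TDP1, 400 cells/well, exposed to compounds plus 20 nM camptothecin for at least 48 h at 37 C; viability read as ATP content by CellTiter-Glo luminescence.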
TDP1 inh – TDP1 (human) enzyme inhibition. recombinant TDP1, AlphaScreen DNA substrate cleavage. AID 485290. 350,000 tested, 0.28% active. Potency, µM (top dose mostly 130 µM), for the others: at the top dose activity change, negative = inhibition, hits mostly inhibitors. Q9NUW8; also: nearly all actives have a fitted effect of over 40% in size
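Recombinant E. coli-expressed Tdp1 (1 nM) preincubated with compound 15 min at RT, then 5'-biotin/3'-phosphotyrosine-FITC DNA substrate (15 nM) added for 5 min. AlphaScreen beads (10 ug/ml) added, 10 min RT; tyrosine-FITC cleavage read as signal loss.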
RORg inh – ROR gamma (mouse) transcription inhibition; 310,000 tested, 5.4% active; P51450; Drosophila S2 Gal4-RORgamma UAS-luciferase reporter, 20 h; Potency, µM (top dose mostly 53.6 µM), without a hit: at the top dose activity change, negative = inhibition, actives largely listed as inhibitors; also: nearly all actives have a fitted effect of over 60% in size
Target sequence (P51450 whole entry, looked up, the tested form may be a part): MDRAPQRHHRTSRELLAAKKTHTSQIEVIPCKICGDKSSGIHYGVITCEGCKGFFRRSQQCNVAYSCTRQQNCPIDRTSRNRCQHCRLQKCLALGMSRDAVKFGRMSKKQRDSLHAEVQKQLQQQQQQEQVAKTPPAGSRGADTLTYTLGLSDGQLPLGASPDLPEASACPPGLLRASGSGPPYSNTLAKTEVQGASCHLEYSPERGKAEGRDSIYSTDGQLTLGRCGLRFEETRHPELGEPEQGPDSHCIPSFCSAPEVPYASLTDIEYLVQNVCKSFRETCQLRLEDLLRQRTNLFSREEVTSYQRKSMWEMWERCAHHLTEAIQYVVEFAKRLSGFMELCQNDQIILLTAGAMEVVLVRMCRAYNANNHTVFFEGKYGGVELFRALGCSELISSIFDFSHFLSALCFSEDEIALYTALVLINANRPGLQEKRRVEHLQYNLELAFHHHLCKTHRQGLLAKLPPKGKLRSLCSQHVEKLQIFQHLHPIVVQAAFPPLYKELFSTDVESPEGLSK
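ROR gamma transcriptional activity was tracked as Gal4-UAS luciferase output in stably transfected Drosophila Schneider cells, with compound added 1 hr before 700 uM copper sulfate induction and a 20 hr ambient-temperature incubation.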
TDP1 cell noCPT – qHTS for Inhibitors of human tyrosyl-DNA phosphodiesterase 1 (TDP1): qHTS in cells in absence of CPT; 420,000 tested, 15% active; DT40 Tdp1-/- hTDP1 cells, no CPT, ATP luminescence, 48 h; AID 686978, 2013; Potency, µM (titrated, usually from 46.2 µM), without a hit: top-dose activity change, negative = growth inhibition, hits mostly inhibitors; also: nearly all actives have a fitted effect of over 55% in size
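Readout: luminescence from CellTiter-Glo after 30 min in the dark at RT. Cells: DT40 Tdp1-/- with stable hTDP1, 400/well. Exposure: compounds alone, ≥48 hr, 37 °C.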
Gal4-VP16 FLuc – counter-screen for ROR gamma inhibitors: Gal4-VP16 reporter. Drosophila S2 Gal4-VP16 UAS-luciferase, luminescence, 20 h. Potency, µM (doses to about 53.6 µM), without a hit: at the top dose activity, negative = inhibition, hits mostly inhibitors. 310,000 tested, 3.5% active. AID 2546;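 also: Gal4-VP16 expression switched on by copper sulfate through the metallothionein promoter; nearly all actives have a fitted effect of over 50% in size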
Numbers without * were called inactive; ? = inconclusive; . = no result shown; [ ] = remark or other dose. The list is not random: actives were taken first. Their share in the collection is about 19%. Calls follow the shape of the dose curve; as a rule, active = well fitted curve in the direction sought with a large enough effect; inconclusive = small, poorly fitted or top-dose-only effect, or another doubt; inactive = no such curve, though single readings can be large; an effect the other way counts as inactive or inconclusive. % is scaled to controls: 0 for no effect and ±100 for the full control effect; potency is read from the fitted curve at half-maximal effect.

SMILES	TDP1 cell CPT	TDP1 inh	RORg inh	TDP1 cell noCPT	Gal4-VP16 FLuc
NC1(C#Cc2ccc3oc(=O)c(-n4cc(C5(O)CCCCC5)nn4)cc3c2)CCCCC1	-1%	1%	.	-17%	.
COc1ccc(N2C(=O)CCC2=O)c(OC)c1	0%	0%	3%	26%	4%
Cc1ccc2c(c1)c1c(n2CC(O)Cn2nc(C)c(Br)c2C)CCCC1 (stereo not given)	?	0%	13%	16µM*	?
O=C(Nc1ccccc1)N(CCN1CCOCC1)Cc1ccccc1F	-26%	2%	?	-16%	12%
O=C(NCc1ccc(Cl)cc1)c1ccc2c(c1)N(Cc1ccccc1F)C(=O)c1ccccc1S2=O (stereo not given)	?	8%	.	?	.
COc1cc(C(=O)N2CCCC(C)(C(=O)NS(=O)(=O)C3CC3)C2)cc(OC)c1OC (stereo not given)	1.6µM*	.	.	0.92µM*	.
COc1ccc(-c2cc(=O)oc3c(C)c(OC(=O)c4cccs4)ccc23)cc1	3.7µM*	0%	-4%	?	3%
CCOC(=O)c1cc2c(ccc3nc(C)c(C)c32)[nH]c1C	-15%	.	-23%	-19%	-16%
O=C1C2C3c4ccccc4C(c4ccccc43)C2C(=O)N1c1ccncc1 (stereo not given)	21µM*	4%	45%	16µM*	-7%
Cc1onc(-c2ccccc2Cl)c1C(=O)Nc1nnc(-c2ccc(Br)cc2)s1	16µM*	2%	10µM*	?	22µM*
O=[N+]([O-])c1ccc(CSc2ncnc3ccccc23)cc1	?	-3%	7.9µM*	?	23%
Cc1ccc2c(Cl)c(C(=O)Nc3ccc4c(c3)OCO4)sc2c1	?	0%	29%	-29%	-5%
CC(c1ccon1)N(C)Cc1cn[nH]c1-c1ccc(-c2ccccc2)cc1 (stereo not given)	?	1%	14%	10%	5%
OC(C[n+]1c(Cl)ccc2ccccc21)c1ccccc1 (stereo not given)	8.9µM*	.	.	?	.
Cc1cccc(N2CCN(C(=O)Cn3ncc4c([nH]c5ccccc54)c3=O)CC2C)c1 (stereo not given)	?	-2%	.	15µM*	.
Cc1c2cnn(CC(=O)NC(C)C)c(=O)c2c(C)n1Cc1cccc(Cl)c1	-28%	5%	.	?	.
COc1cc(C=O)ccc1OCC(=O)Nc1cccc(S(=O)(=O)N(C)c2ccccc2)c1	?	.	.	12µM*	.
COc1ccc(CN(C(=O)CSc2nnc(-c3ccccc3F)o2)c2ccc(F)cc2)cc1	18µM*	3%	7%[0.365 µM]	13µM*	.
Cc1ccc2nc(NC(=O)CCCc3nc4ccccc4s3)sc2c1	?	8%	19%	?	15%
COc1ccc(CNC(=S)NC2CCCCC2)cc1	-24%	2%[56.1 µM]	7.1µM*	1%	13µM*
Nc1nonc1-n1nnc(C(=O)N/N=C/c2cccnc2)c1CSc1ccc(Cl)cc1	23µM*	5%	26%	?	-10%
Cc1c(C)c2ccc(OCC(=O)N(C)C)c(C)c2oc1=O	1%	2%	1%	-3%	13%
O=C(COc1ccccc1Cl)NCC1(N2CCOCC2)CCCCC1	21µM*	3%	.	15µM*	.
COc1cccc2c3cccc(OC)c3c3[nH]cnc3c12	?	.	.	7.3µM*	.
Cc1c(NC(=S)NC(=O)C(c2ccccc2)c2ccccc2)cccc1C(=O)O	-11%	2%	-23%	6%	0%
SMILES	TDP1 cell CPT	TDP1 inh	RORg inh	TDP1 cell noCPT	Gal4-VP16 FLuc
COc1ccc(S(=O)(=O)N(C)[C@H]2C[C@H]3c4cc(-c5ccccc5)ccc4CCN3C(=O)[C@H]2[C@H](C)O)cc1	?	.	.	21µM*	.
Cc1nn(C)c(C)c1S(=O)(=O)N1CCC(C(=O)NCCC2=CCCCC2)CC1	18µM*	4%	29%	?	1%
NOCc1ccccc1	.	-2%	-11%	.	-12%
O=C(CN1C(=O)CSc2ccccc21)Nc1ccccc1C(=O)N1CCOCC1	-8%	3%	-2%	-15%	0%
O=C(Cc1cccs1)Nc1cccc(-c2nc3cc4ccccc4cc3[nH]2)c1	26µM*	0%	15%	13µM*	?
CCOC(=O)c1ccc(Nc2nnc(C(C)(C)C)c(=O)[nH]2)cc1	?	5%	38%	23µM*	5%
CCCCN(C(=O)CSc1nc(CCC)cc(=O)[nH]1)c1c(N)n(Cc2ccccc2)c(=O)[nH]c1=O	-15%	2%	.	?	.
COCCNC(=O)c1cc2c(-c3ccc(Cl)cc3)nn(C)c2s1	?	0%	-4%	?	-2%
CCOC(=O)CSc1c(-c2ccc(Cl)cc2)[nH]c2ccccc12	?	-5%	0%	?	-9%
O=C(O)CCCNc1ccc([N+](=O)[O-])c(NCCCC(=O)O)n1	0%	0%	-15%	-11%	2%
c1ccc2[nH]c(CSc3ncnc4c3oc3ccccc34)nc2c1	?	6%	?	?	-15%
CC(C)N1CC=C2C(C#N)=C(N)C(C#N)(C#N)[C@H](c3ccoc3)[C@H]2C1	.	2%	-24%	.	-1%
COc1ccc(NC(=O)C2CCN(c3ccc(Sc4ccc(C)cc4)nn3)CC2)cc1	-26%	0%	.	-20%	.
O=C(c1ccccc1)c1cccc(NC(=O)c2ccco2)c1	?	9%	41%	?	-5%
CCN(CC)c1ccc(NC(=O)c2sc3ccccc3c2Cl)cc1	21µM*	7%[12.3 µM]	.	21µM*	.
COc1ccc(C(CNS(=O)(=O)c2ccccc2)N2CCN(C)CC2)cc1 (stereo not given)	5%	0%	.	10%	.
COC(=O)c1[nH]c2ccccc2c1NC(=O)CN1CCN(C/C=C/c2ccccc2)CC1	26µM*	9%	0%	?	-1%
CC(NC(=O)CSc1nc(-c2ccccc2F)nc2cc(=O)[nH]n12)c1nc2ccccc2n1C (stereo not given)	-13%	-3%	.	-15%	.
